Assay results published in the supplement of paper PMC12067093, “Discovery and optimisation of a covalent ligand for TRIM25 and its application to targeted protein ubiquitination” (Chemical Science, 2025).
About 21,000 targets were measured; listed, in parts, are those with the largest changes and a random draw of the rest.

compound: CC1Cc2ccccc2N1C(=O)C1CCCN(C1)C(=O)CCl (mixture of isomers) [TRIM25 ligand 11 (diastereomer mixture)]; assay: probe-labelled cysteine peptide fold change vs DMSO (competition) (log2 fold change); higher = less target engagement (more negative = stronger competition); details: 50 µM; THP-1; incubation time: 4 h
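Further: competitive chemoproteomic profiling in live THP-1 cells with an iodoacetamide desthiobiotin (IA-DTB) probe, comparing probe-labelled peptide intensities in compound-treated cells against DMSO-treated controls.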

UniProt P13674, sequence (P13674 whole entry, looked up): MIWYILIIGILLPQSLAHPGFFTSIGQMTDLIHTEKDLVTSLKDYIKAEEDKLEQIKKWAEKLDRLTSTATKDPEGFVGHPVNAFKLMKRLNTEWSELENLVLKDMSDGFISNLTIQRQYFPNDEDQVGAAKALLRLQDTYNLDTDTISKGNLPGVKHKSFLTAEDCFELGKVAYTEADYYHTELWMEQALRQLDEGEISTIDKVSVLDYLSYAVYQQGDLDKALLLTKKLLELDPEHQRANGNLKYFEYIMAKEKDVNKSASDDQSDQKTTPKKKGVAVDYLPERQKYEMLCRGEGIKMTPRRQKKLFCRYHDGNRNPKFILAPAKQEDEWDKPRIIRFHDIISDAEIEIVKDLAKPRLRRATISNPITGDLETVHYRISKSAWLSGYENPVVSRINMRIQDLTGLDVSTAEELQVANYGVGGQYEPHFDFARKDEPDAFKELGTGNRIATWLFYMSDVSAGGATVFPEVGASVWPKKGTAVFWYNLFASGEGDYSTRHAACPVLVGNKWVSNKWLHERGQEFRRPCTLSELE
UniProt O15226, sequence (O15226 whole entry, looked up): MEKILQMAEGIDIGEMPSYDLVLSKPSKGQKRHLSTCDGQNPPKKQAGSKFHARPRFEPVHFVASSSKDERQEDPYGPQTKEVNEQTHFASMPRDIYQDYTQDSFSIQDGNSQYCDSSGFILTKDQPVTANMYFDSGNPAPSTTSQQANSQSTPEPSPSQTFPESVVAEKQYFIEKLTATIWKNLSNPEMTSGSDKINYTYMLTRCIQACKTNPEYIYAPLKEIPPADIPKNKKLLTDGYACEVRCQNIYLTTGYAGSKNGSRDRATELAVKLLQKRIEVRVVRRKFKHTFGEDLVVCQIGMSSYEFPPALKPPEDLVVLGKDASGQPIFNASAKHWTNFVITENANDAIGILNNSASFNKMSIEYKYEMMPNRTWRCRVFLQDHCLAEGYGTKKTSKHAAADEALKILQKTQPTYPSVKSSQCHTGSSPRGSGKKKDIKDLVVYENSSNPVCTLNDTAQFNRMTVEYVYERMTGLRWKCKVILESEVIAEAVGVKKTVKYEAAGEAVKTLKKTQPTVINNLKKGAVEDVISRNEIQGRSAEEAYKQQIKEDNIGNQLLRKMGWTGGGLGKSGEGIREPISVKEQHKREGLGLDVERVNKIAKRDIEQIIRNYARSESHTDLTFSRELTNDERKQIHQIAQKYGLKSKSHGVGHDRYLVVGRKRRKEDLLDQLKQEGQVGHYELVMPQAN
UniProt Q9BYT8, sequence (Q9BYT8 whole entry, looked up): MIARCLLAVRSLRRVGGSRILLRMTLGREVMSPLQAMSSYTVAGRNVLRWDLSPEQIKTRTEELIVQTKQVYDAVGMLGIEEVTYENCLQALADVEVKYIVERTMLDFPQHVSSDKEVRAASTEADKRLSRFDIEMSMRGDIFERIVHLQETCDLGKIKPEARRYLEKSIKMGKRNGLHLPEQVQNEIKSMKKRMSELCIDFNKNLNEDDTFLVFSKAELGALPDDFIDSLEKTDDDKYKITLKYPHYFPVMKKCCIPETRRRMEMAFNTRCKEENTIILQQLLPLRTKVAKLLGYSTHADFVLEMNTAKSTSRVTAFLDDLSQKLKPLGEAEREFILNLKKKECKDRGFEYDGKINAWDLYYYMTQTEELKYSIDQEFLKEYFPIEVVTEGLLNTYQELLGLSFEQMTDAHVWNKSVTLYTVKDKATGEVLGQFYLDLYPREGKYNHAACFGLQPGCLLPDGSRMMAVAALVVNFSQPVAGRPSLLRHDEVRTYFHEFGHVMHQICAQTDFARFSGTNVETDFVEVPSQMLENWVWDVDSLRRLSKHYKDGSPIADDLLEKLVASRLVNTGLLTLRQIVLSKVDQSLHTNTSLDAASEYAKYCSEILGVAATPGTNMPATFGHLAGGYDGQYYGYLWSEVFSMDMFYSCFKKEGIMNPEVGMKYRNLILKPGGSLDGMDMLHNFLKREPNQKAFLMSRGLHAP
UniProt Q96SU4, sequence (Q96SU4 whole entry, looked up): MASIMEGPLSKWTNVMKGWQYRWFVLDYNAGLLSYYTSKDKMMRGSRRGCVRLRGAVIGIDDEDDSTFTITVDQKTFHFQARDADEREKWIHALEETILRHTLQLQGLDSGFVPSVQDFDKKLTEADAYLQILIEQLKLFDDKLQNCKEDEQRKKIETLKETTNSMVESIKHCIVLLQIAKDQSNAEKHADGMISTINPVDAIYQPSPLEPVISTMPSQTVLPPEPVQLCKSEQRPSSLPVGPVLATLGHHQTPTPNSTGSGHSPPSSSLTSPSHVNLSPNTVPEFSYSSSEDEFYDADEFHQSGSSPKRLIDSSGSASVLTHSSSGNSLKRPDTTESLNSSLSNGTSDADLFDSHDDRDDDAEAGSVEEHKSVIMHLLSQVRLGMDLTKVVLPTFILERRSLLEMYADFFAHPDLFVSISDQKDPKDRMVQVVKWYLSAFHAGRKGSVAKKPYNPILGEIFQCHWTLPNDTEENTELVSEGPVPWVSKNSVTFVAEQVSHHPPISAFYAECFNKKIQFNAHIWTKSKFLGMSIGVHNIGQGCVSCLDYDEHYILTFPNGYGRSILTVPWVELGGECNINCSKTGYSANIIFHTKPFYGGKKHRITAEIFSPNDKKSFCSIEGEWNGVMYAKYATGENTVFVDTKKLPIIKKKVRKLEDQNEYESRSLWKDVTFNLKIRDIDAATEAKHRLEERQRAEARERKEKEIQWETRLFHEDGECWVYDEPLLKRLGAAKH

Going from “NID1_P14543_679_EGSPDALQNPCYIGTHGCDTNAACRPGPR (UniProt P14543)” to “ORC5_O43913_10_PHLENVVLCR (UniProt O43913)”, the “probe-labelled cysteine peptide fold change” value rises from -0.182 to -0.0422.

Compared with “NSUN6_Q8TEA1_242_ILDLCAAPGGK (UniProt Q8TEA1)”, “PAK3_O75914_424_LTDFGFCAQITPEQSKR (UniProt O75914)” is lower in “probe-labelled cysteine peptide fold change” value: -0.0703 for the first, -0.161 for the second.

Going from “OAT_P04181_150_VLPMNTGVEAGETACK (UniProt P04181)” to “OSBPL3_Q9H4L5_114_CIDLDTEEHIYHLK (UniProt Q9H4L5)”, the “probe-labelled cysteine peptide fold change” value falls from 0.0487 to 0.0383.

First: NEMF_O60524_575_YLTPGDIYVHADLHGATSCVIK (UniProt O60524)
Second: OPLAH_O14841_408_LLPASFPCIFGPGENQPLSPEASR (UniProt O14841)
The “probe-labelled cysteine peptide fold change” value of the first is higher: 0.13 for the first, -0.252 for the second.

First: NPM3_O75607_79_VEEEDDAEHVLALTMLCLTEGAKDECNVVEVVAR (UniProt O75607)
UniProt O75607, sequence (O75607 whole entry, looked up): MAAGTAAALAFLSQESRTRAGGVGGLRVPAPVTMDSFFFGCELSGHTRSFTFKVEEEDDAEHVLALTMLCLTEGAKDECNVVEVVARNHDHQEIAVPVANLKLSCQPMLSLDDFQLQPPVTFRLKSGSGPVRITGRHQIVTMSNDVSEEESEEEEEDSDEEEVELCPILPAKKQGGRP
Second: PDS5B_Q9NTI5_732_YAIHCIHAIFSSK (UniProt Q9NTI5)
The “probe-labelled cysteine peptide fold change” value of the first is lower: 0.00371 for the first, 0.0228 for the second.

Compared with “P4HB_P07237_53+56_YLLVEFYAPWCGHCK (UniProt P07237)”, “PARK7_Q99497_46_DPVQCSR (UniProt Q99497)” is higher in “probe-labelled cysteine peptide fold change” value: -0.77 for the first, 0.0666 for the second.

Going from “NCOA7_Q8NI08_487_GALDLETCEK (UniProt Q8NI08)” to “OS9_Q13438_181_CDLNGRPR (UniProt Q13438)”, the “probe-labelled cysteine peptide fold change” value rises from -0.181 to 0.139.

First: NT5DC1_Q5TFE4_139_YYFYDNYFDLPGALLCAR (UniProt Q5TFE4)
UniProt Q5TFE4, sequence (Q5TFE4 whole entry, looked up): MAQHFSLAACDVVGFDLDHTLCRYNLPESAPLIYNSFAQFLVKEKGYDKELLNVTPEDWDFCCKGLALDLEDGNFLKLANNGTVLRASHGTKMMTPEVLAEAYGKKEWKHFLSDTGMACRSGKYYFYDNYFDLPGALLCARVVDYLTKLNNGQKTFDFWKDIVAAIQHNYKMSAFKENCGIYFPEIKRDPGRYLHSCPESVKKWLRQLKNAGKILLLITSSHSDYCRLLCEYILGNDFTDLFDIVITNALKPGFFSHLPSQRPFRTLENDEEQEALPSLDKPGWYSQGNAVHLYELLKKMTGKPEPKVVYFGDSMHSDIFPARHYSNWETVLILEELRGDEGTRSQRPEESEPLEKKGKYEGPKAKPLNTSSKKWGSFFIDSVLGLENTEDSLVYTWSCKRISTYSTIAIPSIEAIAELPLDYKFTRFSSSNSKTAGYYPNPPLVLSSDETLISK
Second: NSUN2_Q08J23_673+678_YEPDSANPDALQCPIVLCGWR (UniProt Q08J23)
The “probe-labelled cysteine peptide fold change” value of the first is higher: 0.718 for the first, 0.0634 for the second.

Compared with “NET1_Q7Z628_267_GYCSNQLAAK (UniProt Q7Z628)”, “NIT1_Q86X76_251+259_AIETQCYVVAAAQCGR (UniProt Q86X76)” is higher in “probe-labelled cysteine peptide fold change” value: 0.103 for the first, 0.575 for the second.

First: PARP1_P09874_908_SANYCHTSQGDPIGLILLGEVALGNMYELK (UniProt P09874)
Second: NDUFAF4_Q9P032_87_AAETCQEPK (UniProt Q9P032)
UniProt Q9P032, sequence (Q9P032 whole entry): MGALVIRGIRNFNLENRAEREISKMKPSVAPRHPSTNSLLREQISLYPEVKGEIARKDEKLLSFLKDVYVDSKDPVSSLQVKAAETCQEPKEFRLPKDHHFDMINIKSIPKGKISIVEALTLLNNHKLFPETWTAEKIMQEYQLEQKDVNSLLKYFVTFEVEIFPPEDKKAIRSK
The “probe-labelled cysteine peptide fold change” value of the first is lower: -0.761 for the first, -0.243 for the second.

First: PACSIN2_Q9UNF0_465_MEDEDEQGWCK (UniProt Q9UNF0)
Second: NUP98_P52948_1711_HIQQVDCSGNDLEQLHIK (UniProt P52948)
The “probe-labelled cysteine peptide fold change” value of the first is lower: 0.00577 for the first, 0.108 for the second.

Going from “NDRG3_Q9UGV2_30_NFQDFDCQEHDIETTHGVVHVTIR (UniProt Q9UGV2)” to “PARK7_Q99497_46_VTVAGLAGKDPVQCSR (UniProt Q99497)”, the “probe-labelled cysteine peptide fold change” value falls from 0.0549 to -0.213.

Going from “NOL6_Q9H6R4_256_LHPCPPPDFFRPCR (UniProt Q9H6R4)” to “NUDT4B_A0A024RBG1_28_AACLCFR<|>NUDT3_O95989_25_AACLCFR<|>NUDT10_Q8NFP7_24_AACLCFR<|>NUDT11_Q96G61_24_AACLCFR<|>NUDT4_Q9NZJ9_25_AACLCFR (UniProt Q9NZJ9+Q8NFP7+Q96G61+O95989)”, the “probe-labelled cysteine peptide fold change” value rises from 0.0433 to 0.0838.

Compared with “PA2G4_Q9UQ80_296_MGVVECAKHELLQPFNVLYEK (UniProt Q9UQ80)”, “NLN_Q9BYT8_451_YNHAACFGLQPGCLLPDGSR (UniProt Q9BYT8)” is higher in “probe-labelled cysteine peptide fold change” value: -0.434 for the first, 0.181 for the second.

First: OSGEP_Q9NPF4_160_IFGETIDIAVGNCLDR (UniProt Q9NPF4)
Second: NEMF_O60524_663_VDESCVWR (UniProt O60524)
The “probe-labelled cysteine peptide fold change” value of the first is lower: -0.0314 for the first, 0.569 for the second.

Compared with “NKRF_O15226_386_VFLQDHCLAEGYGTKK (UniProt O15226)”, “P4HA1_P13674_293_QKYEMLCR (UniProt P13674)” is lower in “probe-labelled cysteine peptide fold change” value: -0.153 for the first, -0.162 for the second.

First: NVL_O15381_431_FDREICLGIPDEASR (UniProt O15381)
Second: NFRKB_Q6P4R8_17_MDSLDHMLTDPLELGPCGDGHGTR (UniProt Q6P4R8)
UniProt Q6P4R8, sequence (Q6P4R8 whole entry): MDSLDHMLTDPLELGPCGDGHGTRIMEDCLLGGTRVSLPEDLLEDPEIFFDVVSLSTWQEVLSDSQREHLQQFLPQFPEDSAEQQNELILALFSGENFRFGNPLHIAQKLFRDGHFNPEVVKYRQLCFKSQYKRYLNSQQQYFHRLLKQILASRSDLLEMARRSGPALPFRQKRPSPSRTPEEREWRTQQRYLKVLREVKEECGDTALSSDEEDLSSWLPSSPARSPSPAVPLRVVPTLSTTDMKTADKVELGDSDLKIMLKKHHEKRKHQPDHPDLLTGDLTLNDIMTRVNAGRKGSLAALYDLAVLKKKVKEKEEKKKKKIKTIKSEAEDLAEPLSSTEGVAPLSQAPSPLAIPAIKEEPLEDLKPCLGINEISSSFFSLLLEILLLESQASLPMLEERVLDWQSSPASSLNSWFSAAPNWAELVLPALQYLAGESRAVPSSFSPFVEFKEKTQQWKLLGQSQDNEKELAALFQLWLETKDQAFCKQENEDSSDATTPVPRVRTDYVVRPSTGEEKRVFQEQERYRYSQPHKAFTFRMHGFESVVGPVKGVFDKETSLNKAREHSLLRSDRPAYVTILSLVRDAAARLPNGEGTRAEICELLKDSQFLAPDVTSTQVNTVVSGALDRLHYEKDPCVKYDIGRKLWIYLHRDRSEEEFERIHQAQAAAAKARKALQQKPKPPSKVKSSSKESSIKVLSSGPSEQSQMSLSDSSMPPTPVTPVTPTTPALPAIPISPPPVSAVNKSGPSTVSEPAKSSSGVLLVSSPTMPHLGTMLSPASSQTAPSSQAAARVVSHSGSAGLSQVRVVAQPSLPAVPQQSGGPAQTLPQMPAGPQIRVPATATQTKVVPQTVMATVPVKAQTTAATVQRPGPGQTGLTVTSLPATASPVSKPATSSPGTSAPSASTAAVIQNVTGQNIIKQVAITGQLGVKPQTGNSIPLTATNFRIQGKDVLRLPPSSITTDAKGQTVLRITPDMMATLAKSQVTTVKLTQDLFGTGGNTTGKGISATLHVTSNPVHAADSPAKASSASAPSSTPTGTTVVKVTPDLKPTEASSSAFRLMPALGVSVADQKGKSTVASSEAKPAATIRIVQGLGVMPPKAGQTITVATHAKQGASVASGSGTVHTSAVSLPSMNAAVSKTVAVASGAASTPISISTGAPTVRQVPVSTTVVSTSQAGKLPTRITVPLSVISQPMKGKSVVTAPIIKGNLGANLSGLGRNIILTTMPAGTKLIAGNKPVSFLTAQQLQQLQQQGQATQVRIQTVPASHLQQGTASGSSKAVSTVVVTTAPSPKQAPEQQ
The “probe-labelled cysteine peptide fold change” value of the first is higher: 0.0728 for the first, -1.37 for the second.

Compared with “NUP155_O75694_667_HNGICIYFSR (UniProt O75694)”, “PAICS_P22234_266_SESQCR (UniProt P22234)” is higher in “probe-labelled cysteine peptide fold change” value: 0.207 for the first, 1.12 for the second.

First: NUP210_Q8TEM1_746_FVCAPPSR (UniProt Q8TEM1)
Second: NSUN5P1_Q3KNT7-3_149_AAAGACTPPCT<|>NSUN5_Q96P11-2_461_AAAGACTPPCT (UniProt Q96P11+Q3KNT7)
The “probe-labelled cysteine peptide fold change” value of the first is higher: 0.329 for the first, -0.0921 for the second.

Going from “PCBP3_P57721_141_LVVPASQCGSLIGK (UniProt P57721)” to “OSBPL9_Q96SU4_577_SILTVPWVELGGECNINCSK (UniProt Q96SU4)”, the “probe-labelled cysteine peptide fold change” value rises from -0.121 to 0.198.
